Out of some 290,000 compounds screened, about 27,000 (9.3%) were called active. For the sample, actives were picked, then their nearest neighbours and some compounds at random. A number with no mark means an inactive call. No stated cut-off is given here; in the data, active means inhibition mostly above about 28% (no sharp cut-off); inactive means mostly below about 43%.

This test in a line: A qHTS for Small Molecule Inhibitors of Shiga Toxin. Further: 0% is about no effect. The conditions noted are these: Vero cells, Shiga toxin protein synthesis inhibition reporter; at 38.7 µM, stronger effect = higher value. On the technique in general: In qHTS, concentration-response curves come from the screen itself.
With `CCCCCC1CC(COc2ccccc2)OC1=O` (centres undefined), the inhibition was -10.6%.

Regarding `Cc1ccc(NC(=O)c2cc3ccccc3o2)cc1`, the inhibition was 118% (active).

On to `Cc1nnc2n1N=C(c1ccccc1)CS2`, for which the inhibition was -5.72%.

As for `COc1cccc(/C=N/Nc2cc(C)nc(-c3ccccc3O)n2)c1O`, the inhibition was 38.3% (active).

Consider `Cc1ccsc1/C=C1\SC(N2CCOCC2)=NC1=O`, for which the inhibition is 111% (active).

With `Cc1ccc(N2CCN(C(=O)c3cccs3)CC2)c(C)c1`, the inhibition is 8.46%.

Turning to `NS(=O)(=O)c1ccc(CCNC(=O)CNC(=O)Cc2ccccc2)cc1`, the inhibition is -4.55%.

Regarding `CCS(=O)(=O)n1nc(-c2ccccc2)nc1SCc1ccccc1`, the inhibition was 115% (active).

Turning to `CC1CCN(C2=NC(=O)/C(=C/c3ccc(O)cc3)S2)CC1`, the inhibition was 38.6%.

Turning to `CCCCN1C(=O)/C(=C2/Sc3ccc(Cl)cc3N2CC)SC1=S`, the inhibition was 1.9%.

For the compound `CCS(=O)(=O)N1Cc2ccccc2CC1C(=O)Nc1ccc(OC)cc1OC` (centres undefined), the inhibition was 24.9%.

As for `Cc1c(CC(=O)N2CCN(C(=O)C3COc4ccccc4O3)CC2)c(=O)oc2c(O)c(O)ccc12` (centres undefined), the inhibition is 6.52%.

For the compound `O=C(CSCc1ccccc1)Nc1ccccc1`, the inhibition is 50.8% (active).

With `COc1ccc(S(=O)(=O)Nc2cccc3cccnc23)c(N)c1`, the inhibition is -26.8%.

On to `COc1cc2c(cc1OC)C(/C=C/c1ccco1)=NCC2`, for which the inhibition was -7.71%.

`COc1ccc(NC(=O)NCc2ccc3c(c2)OCO3)c(OC)c1`: the inhibition is -9.62%.

Take `Cn1nccc1C(=O)NC1CCCc2c1cnn2-c1ccccc1F` (centres undefined): the inhibition was -4.18%.

Take `Cc1c(C(=O)Nc2ccccc2)sc2nc3n(c(=O)c12)CCCCC3`: the inhibition was 95.7% (active).

For `Cn1c(SCC(=O)N2CCCCC2)nc2c(c1=O)SCC2`, the inhibition is -17.3%.

With `CSCCNC(=O)c1ccc2nc(Cc3ccccc3F)oc2c1`, the inhibition is 49.7% (active).

On to `Cc1ccc2nc(-c3ccc(SCC(=O)Nc4cc(C)on4)nc3)[nH]c2c1`, for which the inhibition was 71.3% (active).

On to `COc1ccc(NC(=O)CN(C)C(=O)CNC(=O)C2CCCCC2)cc1`, for which the inhibition was 14.6%.

In the case of `COc1cc(C(=O)NCc2cc3cc(Cl)ccc3n2C)cc(OC)c1OC`, the inhibition is -6.37%.

`CC(C)Oc1ccc(CN2CCC(n3nccc3NC(=O)c3cccnc3)CC2)cc1`: the inhibition was -10.5%.

For `CC1(C)Cc2ccccc2/C(=C/C(=O)c2ccccc2)N1`, the inhibition is -3.39%.

As to `CC1CC(=O)N(CC(=O)Nc2cccc(Cl)c2)c2ccccc2S1(=O)=O` (centres undefined), the inhibition is -4.68%.

In the case of `CCOC(=O)c1sc(NC(=O)c2sc(C)nc2C)nc1C`, the inhibition is 30.3%.

As for `COc1ccc(N2CCN(S(=O)(=O)CCNC(=O)C34CC5CC(CC(C5)C3)C4)CC2)cc1`, the inhibition was -1.41%.

Take `Cc1cc(C)nc(N/N=C/c2ccncc2)n1`: the inhibition is -5.35%.

For the compound `CCN(CC)S(=O)(=O)c1ccc(N2CCCC2)c(NS(=O)(=O)c2cccs2)c1`, the inhibition is 21%.

Take `O=C(CC1SC(=Nc2ccccc2)N(Cc2ccccn2)C1=O)Nc1cccc(Cl)c1` (centres undefined): the inhibition was 44.2% (active).

Regarding `COc1cccc(-c2nc(S(=O)(=O)c3ccccc3)c(N3CCOCC3)o2)c1`, the inhibition is 20.2%.

On to `Cn1c(CC(=O)Nc2ccc(F)cc2)nnc1SCC(=O)NC1CCCCC1`, for which the inhibition was -5.18%.

For the compound `O=C(Nc1ccccc1F)c1ccc(Cn2cc(Br)cn2)cc1`, the inhibition was 71.1% (active).

As for `O=C(O)c1ccccc1C(=O)NC1=NN(c2ccccc2)CC1`, the inhibition is 3.05%.

For `Cc1ccc(NC(=O)CN(C)C(=O)c2ccc(Br)o2)cc1`, the inhibition is 24.8%.

As to `CCC(C(=O)NCc1cccnc1)n1nc(C)c2sc3ccccc3c2c1=O` (centres undefined), the inhibition was -2.63%.

For `CCOC(=O)C1=C(c2ccccc2)NC(=O)NC1c1cc(OCC)c(O)c([N+](=O)[O-])c1` (centres undefined), the inhibition is -6.05%.

For the compound `Cc1cc(C)nc(Nc2n[nH]c(-c3ccccc3N)n2)n1`, the inhibition was 55% (active).

For `CC(C)(COC(=O)Nc1ccccc1)COC(=O)Nc1ccccc1`, the inhibition was 35.2%.

For the compound `CCN(CC)CCCNC(=O)Cn1cnc2sc(C)c(S(=O)(=O)N3CCN(c4ncccn4)CC3)c2c1=O`, the inhibition was -11.2%.

Consider `Cc1cc(-c2ccc(C)c(S(=O)(=O)Nc3ccc(S(N)(=O)=O)cc3)c2)on1`, for which the inhibition was 29.3%.

As to `O=C(NC1CCCCC1)C1CCC(CNS(=O)(=O)c2ccccc2)CC1` (centres undefined), the inhibition was 2.14%.

For `CC(C)NC(=S)NN=C1CCCCCCCCCCC1`, the inhibition is 4.86%.

Regarding `CC(=O)Oc1ccc(C)cc1N1C(=O)c2ccc(C(=O)O)cc2C1=O`, the inhibition is 21.4%.

Turning to `Cc1cc(Cl)ccc1OCCCC(=O)Nc1cccc(-n2cnnn2)c1`, the inhibition was -13.8%.

As to `CCCCCN(C(=O)CCC(=O)OCC(=O)NCc1ccc(OC)cc1)c1c(N)n(CCCC)c(=O)[nH]c1=O`, the inhibition was -10.9%.

In the case of `COc1ccc(C(=O)NC(=S)N2CCNC(=O)C2CC(=O)OC(C)C)cc1` (centres undefined), the inhibition is -13.5%.

For `CCn1cc(C(=O)N2CC(C)CC(C)C2)c(=O)c2cc(S(=O)(=O)N3CCCC3)ccc21` (centres undefined), the inhibition was -9.23%.

In the case of `C/C(=N/NC(=O)c1cc(Cl)ccc1O)C12CC3CC(CC(C3)C1)C2`, the inhibition is 25.6%.

As to `O=C(Nc1ccc(-c2cscn2)cc1)C1CCCN(Cc2ccc(CO)o2)C1` (centres undefined), the inhibition was 7.25%.

`Cc1cc(Cl)nc(NC(=O)Nc2cccc(Cl)c2)n1`: the inhibition is 61.3%.

For `N#CC(=C1CCCC1)c1nc(-c2ccc(Cl)cc2)cs1`, the inhibition is 50.4% (active).

As to `CC1=NOC(=O)/C1=C\c1ccccc1`, the inhibition is -4.49%.

Regarding `Cc1cc2c(cc1S(=O)(=O)CCC(=O)NCc1ccccc1)OCC(=O)N2`, the inhibition was 9.17%.

For `COc1ccc(S(=O)(=O)N2CCCC(C(=O)NCCCn3ccnc3)C2)cc1OC` (centres undefined), the inhibition was -5.4%.

For the compound `Cc1ccccc1N1CCN(CCCN2C(=O)C3CCCCN3C2=O)CC1` (centres undefined), the inhibition is -5.61%.

On to `CC1CCN(C(=O)c2ccc(CSc3ccc(Cl)cc3)cc2)CC1`, for which the inhibition is 0.865%.

Turning to `Cc1ccc2c(c1)N(CC(=O)N(Cc1ccccn1)Cc1ccco1)C(=O)C(C(C)C)O2` (centres undefined), the inhibition is 33.8% (active).

As for `CC(C)c1ccc(NC(=O)[C@@H](NC(=O)N2CC(=O)Nc3ccccc32)C(C)C)cc1`, the inhibition is -1.19%.

In the case of `CC(Sc1nc(-c2ccccc2)cc(C(F)(F)F)n1)C(=O)Nc1ccc2c(c1)OCO2` (centres undefined), the inhibition is -14.3%.

As to `Fc1ccc(COc2cccc(-c3n[nH]c(=S)o3)c2)cc1`, the inhibition is 2.21%.

As to `O=C(c1ccccc1)c1ccc(OCC(O)CN2CCCC2)cc1` (centres undefined), the inhibition was 2.19%.

In the case of `COc1cccc(NC(=O)C(=O)c2cn(CC(=O)N3CCOCC3)c3ccccc23)c1`, the inhibition was 92.3% (active).

The term inhibition denotes the relative decrease from the control value, in per cent.

Values taken from PubChem BioAssay AID2315 (National Center for Advancing Translational Sciences (NCATS), 2010).
